Sampled rows, rich in hits. Any-hit rate of the full collection: about 3.5%.
FBW7 act = FBW7 E3 ligase activators, primary screen, biochemical, AlphaScreen, human | F-box/WD repeat-containing protein 7 (Homo sapiens), Q969H0 | AlphaScreen FBW7–phospho-cyclin E peptide binding, activator screen | normalized activity (activation), % at 26.1 µM | actives 0.13% (n = 650,000) | AID 1259310, 2017; in the data active means normalized activity above about 1.9%;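 further: purified mutant Fbw7 with reduced substrate affinity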
GPR151 activ = activators of human GPR151, primary screen, cell-based, PathHunter beta-arrestin, luminescence. AID 1508602, 2020. activation, % at 11.2 µM. PathHunter beta-arrestin GPR151 cells. G-protein coupled receptor 151 (Homo sapiens), Q8TDV0. actives 1% (n = 650,000); in the data active means activation above about 4.9%;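 further: 0% = median of compound wells and 100% = cells with positive control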
MITF primary = MITF inhibitors, primary screen, biochemical, AlphaScreen, human; AlphaScreen MITF homodimerization, bead proximity signal; Microphthalmia-associated transcription factor (Homo sapiens), O75030; inhibition, % at 2.6 µM; AID 1259374, 2018; actives 0.91% (n = 650,000); in the data active means inhibition above about 50%;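 further: 0% = vehicle wells with protein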
TEAD-YAP block = TEAD-YAP interaction inhibition, primary screen, TEAD-YAP interaction inhibitor project, luminescence, HEK-TIYL cells; inhibition, % at 9.12 µM; actives 1.4% (n = 640,000); AID 1259422, 2018; TEAD-Gal4/YAP UAS-luciferase luminescence; in the data active means inhibition above about 32%;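 further: 0% = median of test compound wells and 100% = reference inhibitor wells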
GPR151 confirm = GPR151 activators, triplicate retest, confirmation, cell-based, PathHunter beta-arrestin, luminescence. 6,700 tested, under 10 active. shares compounds with GPR151 activ. GPR151 PathHunter beta-arrestin cells, 90 min; % of EA-reagent control over plate median. AID 1508609, 2020. activation, % at 11.2 µM;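 active means mean percent activation across replicates above the confirmation screen cutoff of 4.91%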
GPR119 ag = GPR119 activators in beta-arrestin cells, counter-screen for GPR151 activator project, cell-based, PathHunter beta-arrestin, luminescence, triplicate | activation, % at 11.2 µM | AID 1508611, 2020 | actives 0.3% (n = 6,700) | shares compounds with GPR151 activ | 90 min; 0 = compound-well median, 100 = enzyme-acceptor control;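 active means mean percent activation in the counterscreen above 29.09%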;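 further: counterscreen on off-target GPR119 to flag nonselective hits from the GPR151 activator screen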
The depositor's hits bear a star; . = not tested or not shown; ! = a repeat was not active.

SMILES	FBW7 act	GPR151 activ	MITF primary	TEAD-YAP block	GPR151 confirm	GPR119 ag
CC1=C(C(=O)OCc2ccc3c(c2)OCO3)C(c2cccc(Cl)c2)NC(=O)N1 (stereo not given)	0	6.6*	-4	25	1	14
C=CCS/C(=C(/C#N)C(N)=O)c1cc2c([nH]1)CCCC2	0	8.6*	6	-2	0	5
COc1ccccc1NC(=O)N1CCC2(CC1)OCCc1c2[nH]c2ccccc12	0	0	6	-4	.	.
COc1ccc(NC(=O)NC2(C(=O)NCc3ccncc3)CCCCC2)cc1	0	1	-14	6	.	.
CCOc1nc(NC(=O)NS(=O)(=O)c2ccccc2)nc(-c2ccccc2)n1	0	5.0*	2	-1	0	1
O=C(NCCn1ccc2ccccc21)c1ccc(Br)cc1	0	1	5	-56	.	.
C=CCNC(=O)c1ccccc1NC(=O)CN(c1cccc(Cl)c1C)S(C)(=O)=O	0	5.2*	-3	3	0	-5
CC(Cc1nc2cc([N+](=O)[O-])ccc2n1CCO)Oc1ccc(Cl)cc1 (stereo not given)	0	1	4	4	.	.
Clc1cc2c(cc1-c1nc(-c3ccccc3)c(-c3ccccc3)[nH]1)OCO2	0	6.6*	47	-1	2	20
Nc1c(C(=O)Nc2ccc(F)cc2)sc2nc3cc4c(cc3cc12)OCO4	0	-1	-12	-24	.	.
CC1(C)[C@H]2CC=C(CN3CCC(n4nccc4NC(=O)CCOc4ccccc4)CC3)[C@@H]1C2	0	5.3*	2	7	0	4
COc1cccc(NC(=S)N(CCCN2CCCCC2)Cc2ccco2)c1	0	1	7	1	.	.
Cc1ccc(/C=N/NC(=O)CNc2cccc(Cl)c2)o1	0	0	-3	-2	.	.
COc1cccc(CN2CCN(C(=O)c3ccc(F)cc3)CC2)c1OC	0	3	32	4	.	.
COc1ccc(/C=C2\C=C(c3ccccc3)N(c3ccc(-c4ccccc4)cc3)C2=O)cc1	0	7.0*	7	8	1	6
CC(=O)Nc1ccc(S(=O)(=O)Nc2ccccc2C(C)C)cc1	0	5.9*	5	4	0	-14
COc1cc(-c2nnc(SCC(=O)c3ccc(-c4ccccc4)cc3)o2)cc(OC)c1OC	0	-1	0	8	.	.
COC(=O)c1cn(NC(=O)c2cccnc2Cl)c(=O)c2ccccc12	0	-1	0	-2	.	.
O=C(NC1Cc2ccccc2C1)c1ccc(OC2CCN(C(=O)C3CC3)CC2)cc1	0	8.1*	6	4	-1	-15
O=C(CC(Nc1ccc(F)cc1)C(=O)O)c1ccccc1 (stereo not given)	0	2	-11	-5	.	.
CC(C)c1c(C#N)c(N)nc2sc(C(=O)c3ccc([N+](=O)[O-])cc3)c(N)c12	0	0	15	18	.	.
C/C(CC(=O)Nc1ccc(I)cc1)=N\NC(=O)c1cccc(O)c1	0	0	-2	12	.	.
O=C1c2ccc(Br)cc2C(=O)N1c1ccc(Br)cn1	0	0	11	3	.	.
Cc1cc(NC2CC2)nc(Nc2ccc(-n3ccnc3)cc2)n1	0	5.3*	-9	-12	-1	-11
CCOC(=O)c1[nH]c(C)c(C(=O)Nc2c(C)n(C)n(-c3ccccc3)c2=O)c1C	0	6.5*	10	1	-1	-3
SMILES	FBW7 act	GPR151 activ	MITF primary	TEAD-YAP block	GPR151 confirm	GPR119 ag
O=c1c2ccccc2ncn1CCOCCOc1cccc2ccccc12	0	1	9	0	.	.
COc1ccc(Cl)cc1C(=O)Nc1nc(C)cs1	0	-1	3	-66	.	.
Oc1ccc(CCNc2nc(NCc3ccc4c(c3)OCO4)nc3c2ncn3C2CCCCC2)cc1	0	17*	12	0	0	-2
CC(=O)NCCSCc1cc2cccc3c2n(c1=O)CCC3	0	6.3*	9	-11	-1	-8
Cc1ccc(NC(=O)N2CCOCC2)cc1	0	-1	-11	-3	.	.
CCOC(=O)c1sc(NC(=O)C(C)Sc2nnc(CNC(=O)c3ccco3)n2CCc2ccccc2)c(C(=O)OCC)c1C (stereo not given)	0	0	-3	-1	.	.
CC12CCC(C(=O)NCCN3CCOCC3)(OC1=O)C2(C)C (stereo not given)	0	5.9*	13	-13	0	-5
CC(C)(C)c1ccc(OCC(=O)Nc2ccc(OCC(=O)O)cc2)cc1	0	5.2*	11	7	0	4
CCCc1cc(C(=O)Nc2sc(C)c(CC)c2C(N)=O)cs1	1	9.1*	23	-28	0	5
Cc1ccc(OCCNC(=O)C(=O)NCc2ccccc2)cc1	0	-1	-4	7	.	.
CCC(C)N(C)C(=O)c1cc2ccccc2c(-c2ccccc2Cl)n1 (stereo not given)	0	5.4*!	1	-2	0	2
COc1ccc(OC)c(/C=C2/NC(=O)N(Cc3ccc(Br)cc3)C2=O)c1	0	2	-4	3	.	.
COc1ccc(OC)c(C2=NOC(C(=O)NCc3cccnc3)C2)c1 (stereo not given)	0	6.3*	-13	1	1	6
COc1ccc(CNc2ncnc3c2cnn3-c2cccc(C)c2)cc1	0	5.2*	5	-12	0	-5
Cc1ncc(-c2ccncc2)c(C2CCCN(C(=O)C(C)(C)C)C2)n1 (stereo not given)	0	-1	-2	-21	.	.
CC(C(=O)c1ccc(Cl)cc1Cl)n1c[n+](N)cn1 (stereo not given)	0	5.2*	-6	11	1	5
O=C(Nc1ccc2c(c1)OCO2)Nc1ccc(Br)cn1	0	6.5*	10	-81	0	-5
Nc1c(C(=O)NCc2ccccc2)nnn1Cc1cccc(F)c1	1	-1	25	3	.	.
Cc1ccc(-n2nc3ccc(NC(=O)c4cnccn4)cc3n2)cc1	0	0	-1	-1	.	.
COc1ccc(C(=O)N2c3ccccc3CC2C)cc1OC (stereo not given)	0	6.4*	-1	0	0	0
CCC(C)NC(=O)c1ccc(C(=O)NC(C)CC)nc1 (stereo not given)	0	-2	-4	-8	.	.
COc1ccc(C(=O)NC(C)(C)C)cc1	1	-1	2	-7	.	.

Bioassay records as filed in PubChem.
